In the library only some 1.6% were active in any assay of this set; here they are far more common.
MOR-DOR ag = OPRM1-OPRD1 heterodimerization agonism | P35372+P41143 | cells, luminescence | activation, % at 9.3 µM | actives 0.3% (n = 340,000) | AID 504326; in the data active means activation above about 18%;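 further: 0% = vehicle-treated cells and 100% = reference agonist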
Target sequence (P35372 whole entry, looked up): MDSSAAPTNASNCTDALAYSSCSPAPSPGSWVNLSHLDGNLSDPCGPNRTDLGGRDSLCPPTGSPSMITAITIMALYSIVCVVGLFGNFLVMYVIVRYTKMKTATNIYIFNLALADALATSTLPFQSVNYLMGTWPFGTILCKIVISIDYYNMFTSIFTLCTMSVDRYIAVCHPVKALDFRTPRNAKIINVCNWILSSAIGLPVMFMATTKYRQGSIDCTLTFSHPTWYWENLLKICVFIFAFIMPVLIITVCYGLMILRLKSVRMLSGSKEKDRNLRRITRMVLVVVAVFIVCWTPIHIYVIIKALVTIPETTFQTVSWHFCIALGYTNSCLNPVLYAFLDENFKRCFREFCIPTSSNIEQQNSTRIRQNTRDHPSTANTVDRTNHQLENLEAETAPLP
Target sequence (P41143 whole entry, looked up): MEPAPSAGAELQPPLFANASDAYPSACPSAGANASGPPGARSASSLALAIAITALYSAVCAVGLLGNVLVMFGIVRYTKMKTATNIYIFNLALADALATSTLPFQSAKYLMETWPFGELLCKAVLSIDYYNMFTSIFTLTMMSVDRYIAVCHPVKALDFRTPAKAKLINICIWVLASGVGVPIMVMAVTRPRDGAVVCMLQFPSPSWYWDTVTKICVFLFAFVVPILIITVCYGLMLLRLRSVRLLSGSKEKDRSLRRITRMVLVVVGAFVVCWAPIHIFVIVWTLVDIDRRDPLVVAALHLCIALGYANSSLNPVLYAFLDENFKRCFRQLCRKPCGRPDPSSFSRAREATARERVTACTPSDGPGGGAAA
m5-HT2A agonist = mouse HTR2A agonism via beta-arrestin recruitment. P35363. CHO-K1 mHTR2A beta-arrestin complementation, luminescence; percent of 30 µM serotonin response. activation, % at 7.6 µM. actives 0.66% (n = 360,000). AID 624169;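 active means activation above a run cutoff, the mean activation of all tested compounds plus 3 SD, cut at about 14% in these data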;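 further: 0% = plate median of compound wells and 100% = 30 µM serotonin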
HTR5A ag = activates human HTR5A in OPRM1-OPRD1 agonist counter-screen; activation, % at 9.3 µM; actives 0.61% (n = 340,000); P47898; HTR5A agonist assay, luminescence, cell-based; in the data active means activation mostly above about 9.5%, no sharp cut-off; inactive means mostly below about 7.6%;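 further: 0% = cells with vehicle only and 100% = reference agonist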
HTR5A inv ag = inverse agonist of human HTR5A in OPRM1-OPRD1 counter-screen; AID 504634; inhibition, % at 9.3 µM; actives 0.083% (n = 340,000); HTR5A cell line, luminescence, inverse agonism; P47898; in the data active means inhibition mostly above about 23%, no sharp cut-off; inactive means mostly below about 18%;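 further: 0% = cells with DMSO and 100% = no-cell wells with DMSO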
MOR-DOR inv ag = mu-delta opioid heterodimer inverse agonism | inhibition, % at 9.3 µM | AID 504357 | P35372+P41143 | actives 0.21% (n = 340,000) | cell-based MOR-DOR heterodimer luminescence; in the data active means inhibition above about 22%, passing the limit was not always enough;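 further: 0% = cells with DMSO and 100% = wells without cells with DMSO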
OPRM1 ag = counter-screen for mouse HTR2A agonists: human mu opioid receptor agonists. shares compounds with m5-HT2A agonist. U2OS OPRM1 beta-arrestin PathHunter, luminescence; DMSO 0%, DAMGO 9.3 µM 100%. activation, % at 9.3 µM. actives 5.3% (n = 2,300);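 active means mean activation above the mean of DMSO-only wells plus 3 SD, cut at about 0.5% in these data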
HTR2A ag conf = mouse HTR2A agonism confirmed; actives 19% (n = 2,300); shares compounds with m5-HT2A agonist; activation, % at 7.6 µM; CHO-K1 PathHunter beta-arrestin recruitment, luminescence; DMSO 0%, 30 µM serotonin 100%;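 active means mean activation across triplicates above the hit threshold derived in the original primary screen, cut at about 15% in these data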
* marks the source's active call; other numbers are inactive results; / = not tested or not shown; ! = a repeat was not active.

SMILES | MOR-DOR ag | m5-HT2A agonist | HTR5A ag | HTR5A inv ag | MOR-DOR inv ag | OPRM1 ag | HTR2A ag conf
CSc1sccc1/C=C(/C#N)C(=O)c1ccco1 | -1.4 | -7.7 | -0.8 | 2.9 | 8.0 | / | /
Cc1cc(Cl)ccc1OCC(=O)OCC(=O)NC1CCCC1 | -3.7 | 15.6* | 2.2 | -5.4 | 15.9 | 0.5* | 2.4
O=C1CCNc2c(Cl)cccc21 | 1.1 | 14.5* | -1.5 | 9.4 | -5.8 | -0.6 | 1.9
C#Cc1cccc(Nc2nc(NC(C)C)nc3ccsc23)c1 | / | -5.3 | / | / | / | / | /
Nc1ncnc2c1ncn2[C@@H]1O[C@H](C(=O)N2CCC[C@@H]2C(=O)OCc2ccccc2)[C@@H](O)[C@H]1O | / | 14.9* | / | / | / | -0.4 | -0.6
CC#CC[N+](C)(C)CCCCCCCCCCCC | 1.3 | 0.4 | 3.9 | -10.3 | -9.5 | / | /
COC(=O)Cn1nnc(-c2cccc(OC)c2)n1 | 0.9 | -5.0 | -6.2 | 16.3 | -5.8 | / | /
CCOc1ccc(S(=O)(=O)NCCC(=O)NCC(c2ccc(OC)cc2)N2CCOCC2)cc1 (stereo not drawn) | / | 1.2 | / | / | / | / | /
O=C(Nc1ccc2c(c1)OCO2)C1CCCCN1S(=O)(=O)c1ccccc1 (stereo not drawn) | 0.4 | 2.7 | -4.0 | 10.3 | -2.1 | / | /
Cc1cccc(C)c1NC(=O)N1CCN(c2nc3ccccc3s2)CC1 | 0.0 | 39.1* | 4.6 | -14.3 | 0.1 | -0.4 | -0.2
O=C(COC(=O)CN1C(=O)C2CCCCC2C1=O)NNC(=O)c1ccc(Cl)cc1 (stereo not drawn) | -1.7 | -5.1 | 4.5 | -14.0 | 9.1 | / | /
CCCCC(=O)N(C)c1c(CC)nc2c(OCCOc3ccccc3)cccn12 | / | 24.9* | / | / | / | -0.6 | -2.4
CCOC(=O)C1=CN(Cc2ccc(OC)cc2)C=C(C(=O)OCC)C1c1cccs1 | 0.3 | 16.3* | 3.1 | -8.8 | -1.9 | -0.5 | 6.7
CCCCC(=O)N(C)c1c(CC)nc2c(OCCOc3ccc(F)cc3)cccn12 | / | 2.0 | / | / | / | / | /
COC(=O)c1ccccc1NC(=O)Nc1cc(C(C)(C)C)on1 | -1.0 | 6.6 | 1.1 | -4.2 | 5.8 | / | /
O=C([C@H](Cc1ccccc1)NS(=O)(=O)c1ccc(Cl)cc1)N1CC[C@@]2(O)CCCC[C@H]2C1 | -0.8 | 17.4* | 2.3 | -13.2 | 4.3 | -0.7 | -4.9
O=C1C2CCC(C2)C1CN1CCOCC1 (stereo not drawn) | -3.8 | -2.7 | -1.2 | 4.9 | 18.3 | / | /
Fc1cccc(F)c1/C=N/Nc1ccccn1 | -2.5 | 14.5* | -2.4 | 7.0 | 12.7 | -0.7 | -2.5
COc1ccc(C(=O)N2CCOC23CCN(c2ncccn2)CC3)cc1 | -0.5 | 2.7 | -2.8 | 7.9 | 2.5 | / | /
CN(CC(=O)Nc1ccc(Cl)c(S(=O)(=O)N2CCOCC2)c1)C(=O)c1ccc(C#N)cc1 | -3.5 | -1.9 | 0.1 | -17.9 | 12.9 | / | /
CN(C)CCNC(=O)c1cc2ccccc2oc1=O | -2.0 | 15.6* | 2.1 | -17.5 | 9.0 | -0.5 | -2.9
CC(=O)N1CCOc2ccc(S(=O)(=O)N3CCC(C(=O)Nc4ccc(F)cc4)CC3)cc21 | -1.8 | -5.0 | 0.1 | -4.2 | 9.2 | / | /
BrC(=C\c1ccccc1)/C=N/N1CCN(Cc2ccccc2)CC1 | 2.5 | 19.7* | -4.4 | 9.8 | -12.3 | -0.7 | -2.9
COc1cccc(C(=O)Nc2ccc(C(=O)c3ccncc3)cc2)c1 | -0.8 | -3.6 | 2.3 | -9.3 | 4.4 | / | /
Cc1csc(NC(=O)CSc2nnc(Cn3c(=O)sc4ccccc43)n2-c2ccccc2)n1 | -2.3 | 3.6 | 1.3 | -3.7 | 11.9 | / | /
SMILES | MOR-DOR ag | m5-HT2A agonist | HTR5A ag | HTR5A inv ag | MOR-DOR inv ag | OPRM1 ag | HTR2A ag conf
Cc1ccc(NC(=O)C(C)SCc2ccccc2)cc1 (stereo not drawn) | 1.5 | -0.1 | -0.9 | 3.4 | -7.5 | / | /
CCCCn1c(N)c(N(Cc2ccccc2OC)C(=O)c2cc(CC)c(C)s2)c(=O)[nH]c1=O | -2.0 | 1.6 | 3.2 | -2.3 | 8.2 | / | /
CN(CC(=O)Nc1ccc(Cl)cc1)CC(=O)N1CCc2ccccc21 | / | 16.9* | / | / | / | 0.0 | 2.5
O=C(O)/C=C\C(=O)Nc1ccc(Oc2ccccc2)cc1 | -0.1 | -1.1 | 5.5 | -7.8 | 0.5 | / | /
O=C(c1ccc(CS(=O)c2cccc(Cl)c2)o1)N1CCOCC1 (stereo not drawn) | -3.2 | 17.7* | 1.1 | 2.7 | 15.9 | -0.7 | -1.7
CCOC(=O)[C@H]1[C@H]2COc3ccc(OC)cc3[C@@H]2N2C(=O)[C@H](C)NC(=O)[C@@]12C | -2.7 | 20.1* | 3.0 | -23.2 | 14.5 | -0.5 | -1.9
CC1CCCN(CCCN2C(=O)C3C(C(=O)Nc4ccc(Cl)cc4)C4C=CC3(O4)C2C(=O)NC2CCCCC2)C1 (stereo not drawn) | 10.4 | -1.6 | 4.8 | -12.7 | -55.4 | / | /
Cc1cccn2c(=O)nc(SCC(=O)N3CCCCCC3)nc12 | -0.5 | 4.0 | -2.8 | 9.8 | 2.8 | / | /
O=C(Cc1cccc(C(F)(F)F)c1)NCc1cccc(Cl)c1 | 0.8 | 25.4* | 2.4 | -39.4 | -4.2 | -0.5 | -6.3
Cc1cc(NC(=O)CSc2nnc(-c3ccc(S(=O)(=O)N4CCCC4)cc3)n2C)no1 | -0.9 | 18.4* | 2.2 | -18.6 | 4.8 | -0.7 | -4.7
COc1ccc(NC(=O)CN(c2ccc(C(C)C)cc2)S(=O)(=O)c2c(C)noc2C)cc1OC | -2.9 | 14.8* | 1.6 | -4.8 | 14.7 | -0.5 | -0.2
COc1cccc(-c2nc(NC(C)C)c3ccccc3n2)c1O | -0.8 | 45.8* | -1.9 | 4.6 | 4.0 | -0.1 | 47.5*
O=C(O)CCC(=O)N1CCN(c2nc3ccccc3s2)CC1 | -0.9 | 45.0* | 5.2 | 0.0 | 4.1 | -0.3 | 12.1
Cc1cc(N/N=C/c2ccc(O)c(C)c2O)nc(-c2ccccc2O)n1 | 5.9 | 20.1* | 9.1 | -12.4 | -31.6 | 0.5 | 64.6*
CN1CCc2cccc3c2[C@@H]1Cc1ccc(O)c(O)c1-3 | 3.7 | 37.8* | 10.2 | -4.5 | -20.6 | -0.2 | 97.3*
CC(=O)NCC1(c2ccccc2)CCN(CC2COc3ccccc3O2)CC1 (stereo not drawn) | / | 20.0* | / | / | / | -0.5 | 44.3*
CCn1c(Cc2ccccc2)nnc1SCC(=O)Nc1ccc2c(c1)OCCO2 | -2.9 | -3.7 | -1.1 | -3.4 | 15.6 | / | /
CC(=O)N1CCN(C(=O)c2ccc(Cl)c(NC(=O)c3cccs3)c2)CC1 | -0.3 | 14.7* | 4.2 | 12.7 | 2.0 | -0.6 | -2.5
CCOC(=O)[C@H]1[C@H]2COc3ccc(Cl)cc3[C@@H]2N2C(=O)c3ccc(C)cc3NC(=O)[C@@]12C | -0.1 | 14.5* | 2.3 | -6.2 | 0.3 | -0.5 | -3.3
Cc1cccc(NS(=O)(=O)c2ccc3c(c2)CCC(=O)N3)c1 | 2.9 | 16.0*! | 3.0 | -6.9 | -24.0 | -0.4 | 4.8

Source: PubChem BioAssay (The Scripps Research Institute Molecular Screening Center)
